# According to the supplement of paper PMC10849652:
# About 7,900 targets were measured; listed, in parts, are those with a hit and a random draw of the rest. About 0.6% of all pairs of compound and target were hits. Unmarked numbers belong to inactive results.
# Legend:
# Experiment in all cases: log2 fold change, soluble protein after heating vs DMSO (PISA); higher = thermal stabilisation; K562 cells, 10 uM, 30 min; active = over 0.2 and 3.5 SD of the protein, either way, in both replicates (recomputed)
# [1] = compound: C#Cc1cccc(Nc2ncnc3cc(OCCOC)c(OCCOC)cc23)c1 [erlotinib]
# Procedure, shortened: (§1)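 K562 cells at 2×10^6 cells/mL were treated with 10 μM compound for 30 min. Aliquots were heated for 3 min across 48°C-58°C, pooled, and extracted in PBS with 0.5% NP-40 at 4°C; soluble protein was the supernatant after 21,000xg for 90 min. Soluble protein was quantified by TMTpro 16plex LC-MS/MS with channel sums equalised, and reported as log2 fold change in thermal stability against DMSO controls, with values from duplicates.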
# [2] = compound: C/C(=N\NC(=O)C1=CC(=CC=C1)S(=O)(=O)N2CCOCC2)/C3=C(C=CC(=C3)Cl)O
# Procedure, shortened: as §1
# [3] = compound: C1=CC(=C(C=C1Cl)C2=NC3=NC=CN=C3C(=N2)NC4=CC=NC=C4)F
# Procedure, shortened: as §1
# [4] = compound: C1=CC(=CC=C1C2=NC3=C(N2)C=C(C=C3)C(=O)N)OC4=CC=C(C=C4)Cl
# Procedure, shortened: as §1
# [5] = compound: C1=CC2=C(C=CC(=C2)/C=C\3/C(=O)NC(=NCC4=CC=CS4)S3)N=C1
# Procedure, shortened: as §1
# [6] = compound: C1=CC2=NC=CN=C2C=C1/C=C/3\C(=O)NC(=O)S3
# Procedure, shortened: as §1
# [7] = compound: C1=CC=C(C=C1)C2=NC(=C(N2)C3=CC=NC=C3)C4=CC(=C(C=C4)Cl)O
# Procedure, shortened: as §1
# [8] = compound: C1=CC=C2C(=C1)C3=NNC4=CC=CC(=C43)C2=O
# Procedure, shortened: as §1
# [9] = compound: C1CCN(C1)C(=O)NC2=CC=CC(=C2)NC3=NC=C(C(=N3)NCCC4=CN=CN4)Br
# Procedure, shortened: as §1
# [10] = compound: C1CN(CCC1(CC2=CC=C(C=C2)Cl)N)C3=NC=NC4=C3C=CN4
# Procedure, shortened: as §1
# [11] = compound: C1COCCN1CCN2C3=CC=CC=C3N=C2NC(=O)C4=CC(=CC=C4)[N+](=O)[O-] [IRAK-1-4 Inhibitor I]
# Procedure, shortened: as §1
# [12] = compound: C=CC(=O)N1CCC[C@@H](n2nc(-c3ccc(Oc4ccccc4)cc3)c3c(N)ncnc32)C1 [ibrutinib]
# Procedure, shortened: as §1
# [13] = compound: CC(=O)c1cnc2ccc(-c3cc(Cl)c(O)c(Cl)c3)nc2c1N[C@H]1CC[C@H](CN(C)C)CC1
# Procedure, shortened: as §1
# [14] = compound: CC(C)(C)Cn1c(N)nc2ccc(-c3[nH]c(C(C)(C)C)nc3-c3ccc(F)cc3)nc21 [ralimetinib]
# Procedure, shortened: as §1
# [15] = compound: CC(C)(O)CC(=O)NCCn1ccc2ncnc(Nc3ccc(Oc4cccc(C(F)(F)F)c4)c(Cl)c3)c21
# Procedure, shortened: as §1
# [16] = compound: CC(C)C1=C2N=C(C=C(N2N=C1)NCC3=CC=CC=C3)NCCCCCCN
# Procedure, shortened: as §1
# [17] = compound: CC(C)C[C@@H](C=O)NC(=O)[C@H](CC(C)C)NC(=O)[C@H](CC(C)C)NC(=O)OCc1ccccc1
# Procedure, shortened: as §1
# [18] = compound: CC(C)N(C[C@H]1O[C@@H](n2cnc3c(N)ncnc32)[C@H](O)[C@@H]1O)[C@H]1C[C@@H](CCc2nc3cc(C(C)(C)C)ccc3[nH]2)C1 [pinometostat]
# Procedure, shortened: as §1
# [19] = compound: CC1=C(C(CC(=O)N1)C2=CC=C(C=C2)C(F)(F)F)C(=O)NC3=C(C=C4C(=C3)C=NN4)F
# Procedure, shortened: as §1
# [20] = compound: CC1=C(C2=C(C=C1)C(=O)C3=CC=CC=C3N2CCCN)C
# Procedure, shortened: as §1
# UniProt Q8IZV5, sequence (Q8IZV5 whole entry, looked up): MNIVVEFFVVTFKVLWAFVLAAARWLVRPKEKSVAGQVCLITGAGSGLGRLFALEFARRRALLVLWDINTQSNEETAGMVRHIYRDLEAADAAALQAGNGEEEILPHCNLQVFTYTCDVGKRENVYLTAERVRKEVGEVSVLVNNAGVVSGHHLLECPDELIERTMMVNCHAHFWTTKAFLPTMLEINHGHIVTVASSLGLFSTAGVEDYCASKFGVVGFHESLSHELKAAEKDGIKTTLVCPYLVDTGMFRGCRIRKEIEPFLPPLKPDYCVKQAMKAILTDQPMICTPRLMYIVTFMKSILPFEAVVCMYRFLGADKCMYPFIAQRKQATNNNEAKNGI
# UniProt Q14493, sequence (Q14493 whole entry, looked up): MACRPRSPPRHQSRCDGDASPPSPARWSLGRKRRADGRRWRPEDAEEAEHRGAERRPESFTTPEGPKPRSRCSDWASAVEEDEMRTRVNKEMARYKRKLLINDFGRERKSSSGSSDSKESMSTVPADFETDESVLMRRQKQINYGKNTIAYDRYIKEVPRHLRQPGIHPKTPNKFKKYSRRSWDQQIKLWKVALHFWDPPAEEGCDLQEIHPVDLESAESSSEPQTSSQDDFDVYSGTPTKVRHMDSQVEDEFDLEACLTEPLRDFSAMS
# UniProt Q9NSI8, sequence (Q9NSI8 whole entry, looked up): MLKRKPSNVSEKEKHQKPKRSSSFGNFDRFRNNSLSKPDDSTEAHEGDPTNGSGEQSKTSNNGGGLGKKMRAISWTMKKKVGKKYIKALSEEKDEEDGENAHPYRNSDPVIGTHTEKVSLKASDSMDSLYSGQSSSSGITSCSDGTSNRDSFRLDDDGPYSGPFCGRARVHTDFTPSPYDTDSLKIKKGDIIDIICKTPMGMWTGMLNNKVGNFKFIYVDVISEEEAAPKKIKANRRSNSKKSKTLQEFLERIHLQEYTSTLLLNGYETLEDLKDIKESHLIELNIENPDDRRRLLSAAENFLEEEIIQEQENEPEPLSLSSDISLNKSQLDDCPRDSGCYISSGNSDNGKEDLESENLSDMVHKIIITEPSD
# UniProt O95486, sequence (O95486 whole entry, looked up): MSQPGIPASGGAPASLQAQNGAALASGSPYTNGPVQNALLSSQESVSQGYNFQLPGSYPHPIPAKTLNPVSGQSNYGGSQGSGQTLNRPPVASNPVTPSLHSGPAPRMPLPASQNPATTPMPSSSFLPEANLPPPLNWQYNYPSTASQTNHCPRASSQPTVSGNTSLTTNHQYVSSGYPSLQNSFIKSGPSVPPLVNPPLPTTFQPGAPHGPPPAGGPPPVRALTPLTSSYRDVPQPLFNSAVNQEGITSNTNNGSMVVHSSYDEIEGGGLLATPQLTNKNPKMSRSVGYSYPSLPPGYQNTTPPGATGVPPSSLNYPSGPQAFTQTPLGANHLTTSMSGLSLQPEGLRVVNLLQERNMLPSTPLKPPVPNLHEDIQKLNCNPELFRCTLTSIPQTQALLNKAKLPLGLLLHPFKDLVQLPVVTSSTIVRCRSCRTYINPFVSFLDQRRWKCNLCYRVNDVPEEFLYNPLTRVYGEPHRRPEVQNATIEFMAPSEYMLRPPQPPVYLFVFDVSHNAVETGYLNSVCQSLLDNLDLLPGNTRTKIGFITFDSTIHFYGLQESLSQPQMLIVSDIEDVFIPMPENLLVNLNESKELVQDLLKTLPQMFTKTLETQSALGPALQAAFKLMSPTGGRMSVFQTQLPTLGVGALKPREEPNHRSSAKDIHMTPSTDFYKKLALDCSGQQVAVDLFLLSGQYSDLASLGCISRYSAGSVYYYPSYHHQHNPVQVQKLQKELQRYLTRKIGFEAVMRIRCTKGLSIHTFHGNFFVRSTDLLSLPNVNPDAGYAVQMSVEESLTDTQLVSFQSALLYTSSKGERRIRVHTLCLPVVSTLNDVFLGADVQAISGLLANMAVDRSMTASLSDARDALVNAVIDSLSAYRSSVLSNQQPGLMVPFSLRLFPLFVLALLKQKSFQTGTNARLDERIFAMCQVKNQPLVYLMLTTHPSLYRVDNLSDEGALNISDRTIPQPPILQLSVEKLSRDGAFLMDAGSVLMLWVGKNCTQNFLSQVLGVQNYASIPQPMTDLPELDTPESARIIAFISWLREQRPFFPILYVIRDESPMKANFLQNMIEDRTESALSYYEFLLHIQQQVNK
# UniProt Q8TC12, sequence (Q8TC12 whole entry, looked up): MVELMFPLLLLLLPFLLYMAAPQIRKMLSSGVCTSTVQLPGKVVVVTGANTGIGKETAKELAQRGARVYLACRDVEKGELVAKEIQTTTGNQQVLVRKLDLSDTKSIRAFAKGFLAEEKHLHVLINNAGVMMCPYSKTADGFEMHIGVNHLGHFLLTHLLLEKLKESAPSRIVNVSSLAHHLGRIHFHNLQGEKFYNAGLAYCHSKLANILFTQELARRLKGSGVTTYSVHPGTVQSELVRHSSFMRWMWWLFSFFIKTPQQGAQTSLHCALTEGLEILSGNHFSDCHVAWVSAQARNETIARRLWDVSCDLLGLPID
# UniProt O14730, sequence (O14730 whole entry, looked up): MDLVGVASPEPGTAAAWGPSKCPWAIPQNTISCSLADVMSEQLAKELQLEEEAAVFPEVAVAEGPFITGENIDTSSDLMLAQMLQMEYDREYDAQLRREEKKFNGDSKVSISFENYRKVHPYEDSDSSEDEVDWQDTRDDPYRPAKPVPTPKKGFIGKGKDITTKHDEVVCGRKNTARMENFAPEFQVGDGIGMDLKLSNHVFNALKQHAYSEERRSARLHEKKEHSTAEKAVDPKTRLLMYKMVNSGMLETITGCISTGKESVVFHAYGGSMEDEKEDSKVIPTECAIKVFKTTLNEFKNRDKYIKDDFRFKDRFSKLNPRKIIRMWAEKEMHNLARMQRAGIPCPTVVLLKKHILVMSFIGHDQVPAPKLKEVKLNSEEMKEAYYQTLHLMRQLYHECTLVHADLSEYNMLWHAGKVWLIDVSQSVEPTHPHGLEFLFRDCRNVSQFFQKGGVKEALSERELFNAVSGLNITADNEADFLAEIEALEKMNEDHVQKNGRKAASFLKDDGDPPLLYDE
# UniProt Q9UPN6, sequence (Q9UPN6 whole entry, looked up): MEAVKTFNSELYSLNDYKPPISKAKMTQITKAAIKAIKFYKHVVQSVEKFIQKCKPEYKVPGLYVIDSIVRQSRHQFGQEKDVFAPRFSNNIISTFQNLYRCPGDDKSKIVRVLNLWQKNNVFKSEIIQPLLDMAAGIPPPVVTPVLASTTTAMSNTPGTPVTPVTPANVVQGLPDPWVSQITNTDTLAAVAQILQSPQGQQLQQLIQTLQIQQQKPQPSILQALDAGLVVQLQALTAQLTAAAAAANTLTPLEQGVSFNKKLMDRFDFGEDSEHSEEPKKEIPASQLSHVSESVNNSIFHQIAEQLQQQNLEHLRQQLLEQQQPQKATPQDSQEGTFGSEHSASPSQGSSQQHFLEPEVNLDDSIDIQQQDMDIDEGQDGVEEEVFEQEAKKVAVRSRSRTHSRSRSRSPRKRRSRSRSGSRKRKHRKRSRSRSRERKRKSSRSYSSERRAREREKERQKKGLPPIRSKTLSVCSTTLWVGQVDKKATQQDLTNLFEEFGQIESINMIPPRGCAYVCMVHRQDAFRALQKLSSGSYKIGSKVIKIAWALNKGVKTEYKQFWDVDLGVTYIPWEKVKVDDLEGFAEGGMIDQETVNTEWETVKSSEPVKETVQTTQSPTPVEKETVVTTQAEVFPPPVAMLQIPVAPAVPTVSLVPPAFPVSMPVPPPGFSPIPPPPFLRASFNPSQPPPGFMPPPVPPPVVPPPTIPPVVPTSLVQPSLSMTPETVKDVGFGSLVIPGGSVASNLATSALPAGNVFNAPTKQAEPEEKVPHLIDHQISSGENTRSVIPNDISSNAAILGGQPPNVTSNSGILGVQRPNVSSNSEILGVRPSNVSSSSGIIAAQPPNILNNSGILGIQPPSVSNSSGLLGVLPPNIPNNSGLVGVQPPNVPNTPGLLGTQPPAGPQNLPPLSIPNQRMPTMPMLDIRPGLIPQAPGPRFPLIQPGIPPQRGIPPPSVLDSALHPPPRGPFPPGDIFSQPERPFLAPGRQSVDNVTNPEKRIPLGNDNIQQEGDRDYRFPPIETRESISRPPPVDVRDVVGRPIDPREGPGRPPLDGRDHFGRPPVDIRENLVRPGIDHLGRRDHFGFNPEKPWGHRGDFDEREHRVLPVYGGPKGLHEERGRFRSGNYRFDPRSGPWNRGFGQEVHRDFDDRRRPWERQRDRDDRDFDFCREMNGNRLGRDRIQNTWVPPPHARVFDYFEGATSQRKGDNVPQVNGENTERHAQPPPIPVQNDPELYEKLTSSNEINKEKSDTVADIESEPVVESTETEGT
# UniProt Q6NT16, sequence (Q6NT16 whole entry, looked up): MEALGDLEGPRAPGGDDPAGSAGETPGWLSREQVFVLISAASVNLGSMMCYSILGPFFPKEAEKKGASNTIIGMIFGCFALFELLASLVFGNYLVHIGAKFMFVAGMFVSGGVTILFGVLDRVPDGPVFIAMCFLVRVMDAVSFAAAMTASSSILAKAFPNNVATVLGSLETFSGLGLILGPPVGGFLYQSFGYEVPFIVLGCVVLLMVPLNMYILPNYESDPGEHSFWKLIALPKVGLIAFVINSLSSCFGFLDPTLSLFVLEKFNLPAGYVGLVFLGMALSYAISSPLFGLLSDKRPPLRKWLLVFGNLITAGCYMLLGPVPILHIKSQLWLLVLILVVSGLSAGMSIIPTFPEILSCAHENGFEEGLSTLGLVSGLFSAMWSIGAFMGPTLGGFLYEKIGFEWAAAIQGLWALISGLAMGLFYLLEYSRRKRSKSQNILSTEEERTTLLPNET
# UniProt Q5TA31, sequence (Q5TA31 whole entry, looked up): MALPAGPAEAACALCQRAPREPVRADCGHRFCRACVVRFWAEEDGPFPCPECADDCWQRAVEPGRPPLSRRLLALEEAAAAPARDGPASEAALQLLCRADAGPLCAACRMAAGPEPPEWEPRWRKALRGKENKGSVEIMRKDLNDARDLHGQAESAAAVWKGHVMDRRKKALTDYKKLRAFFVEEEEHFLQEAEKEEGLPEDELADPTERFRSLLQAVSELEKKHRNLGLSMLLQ
Target,log2 fold change [1],log2 fold change [2],log2 fold change [3],log2 fold change [4],log2 fold change [5],log2 fold change [6],log2 fold change [7],log2 fold change [8],log2 fold change [9],log2 fold change [10],log2 fold change [11],log2 fold change [12],log2 fold change [13],log2 fold change [14],log2 fold change [15],log2 fold change [16],log2 fold change [17],log2 fold change [18],log2 fold change [19],log2 fold change [20]
SCAMP2 (UniProt H3BUB6),0.182,-0.331,-0.143,0.039,0.372,-0.163,-0.281,-0.143,0.218,-0.003,0.078,0.103,-0.171,-0.278,0.102,-0.055,0.192,0.053,0.111,0.059
SCD (UniProt O00767),0.022,-0.256,0.143,-0.008,0.024,0.04,-0.059,-0.006,0.126,0.023,0.048,-0.023,0.008,-0.148,-0.046,-0.222,0.101,0,0.024,-0.027
RAD51 (UniProt Q06609),0.29,0.06,0.044,0.032,0.067,0.017,-0.025,-0.032,-0.014,0.013,0.017,0.013,-0.061,-0.074,-0.059,-0.016,0.048,-0.024,0.05,0.102
"SART3, A0A499FI31",-0.034,0.058,0.102,0.032,0.032,0.084,-0.004,-0.045,-0.078,-0.014,-0.021,-0.017,0.062,0.002,-0.033,-0.379 (active),-0.051,-0.025,0.021,-0.377 (active)
SLC18B1 (UniProt Q6NT16),-0.011,-0.09,0.067,0.06,0.108,0,0.12,0.002,-0.037,0.081,0.135,0.042,0.016,-0.044,-0.023,-0.356 (active),-0.05,0.02,0.05,-0.036
RDH11 (UniProt Q8TC12),-0.007,-0.03,0.102,0.068,0.084,-0.1,0.029,0.04,-0.044,-0.043,0.032,0.067,-0.145,0.059,-0.126,-0.74 (active),0.117,0.013,-0.028,0.103
RAVER1 (UniProt E9PAU2),0.218,0.403,0.042,0.009,0.002,-0.06,0.257,-0.084,-0.05,-0.011,-0.062,0.033,-0.308,0.082,-0.263,-0.409,-0.042,0.052,0.016,-0.694
SCAF8 isoform 2 (UniProt Q9UPN6),0.203,0.051,0.048,0.034,0.124,-0.028,0.298,0.069,-0.031,-0.036,0.035,-0.057,-0.145,-0.054,-0.169,-0.417 (active),0.23,0.065,-0.05,0.138
RNF187 (UniProt Q5TA31),0.095,-0.05,-0.061,-0.028,0.101,-0.028,-0.067,0.008,0.017,-0.056,0.059,0.045,-0.124,0.039,0.024,0.077,0.424 (active),-0.075,0.046,-0.226
RDH10 (UniProt Q8IZV5),0.122,0.065,0.024,0.003,0.204,-0.035,0.077,0.039,-0.008,0.235,0.076,0.159,-0.07,0.008,0.075,0.069,-0.043,-0.018,0.007,0.007
SEC24A (UniProt O95486),0.084,0.097,0.031,-0.018,0.033,-0.022,0.036,0.022,-0.026,0.011,-0.038,-0.017,-0.013,0.018,-0.066,-0.057,-0.005,0.005,0.009,0.019
RIOK3 (UniProt O14730),0.037,0.014,0.062,0.003,-0.019,0.048,-0.033,0.02,0.024,-0.025,0.087,0.002,0.024,-0.009,-0.083,-0.009,0.021,-0.011,0.019,-0.231 (active)
SAMSN1 isoform 3 (UniProt Q9NSI8),0.027,0.012,-0.006,0.001,0.037,0.021,-0.009,-0.022,0.007,-0.114,0.028,-0.021,-0.125,-0.016,-0.034,-0.095,0.041,0.014,0.023,0.008
SLBP (UniProt Q14493),0.006,0.03,-0.058,0.019,-0.111,0.035,0.005,0.008,0.008,-0.039,-0.123,-0.162,-0.38 (active),-0.068,-0.09,-0.206,0.162,-0.034,0.098,-0.126
RPS27A (UniProt P62979),-0.246,-0.143,-0.207,0.016,-0.136,-0.033,0.004,-0.062,0.111,-0.098,-0.055,0.141,0.054,0.082,0.216,0.051,0.114,0.078,0.157,-0.557 (active)
RPS3A (UniProt P61247),-0.178,-0.041,-0.232,0.062,-0.039,-0.035,-0.028,0,0.088,-0.162,-0.133,0.028,0.072,0.053,0.069,-0.071,0.059,0.108,0.03,-0.565 (active)
